Measured values: the supplement of paper PMC6555819

Key:
Experiment in all cases: PBM binding z-score (relative to random genomic background probes); higher = stronger binding; sequences stand for … in GC…GCGATTGACAGCGTAGAATGAAGG
[1] = tested on: RARb homodimer (NR concentration 270 nM)
How it was run: (§1)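 Custom Agilent 4×180K protein-binding microarrays carried double-stranded probes. Their 34-nt variable regions held direct-repeat seeds, single-nucleotide variants, half-site ablations and random human genomic background sequences. Arrays were incubated 1 h with ligand-free nuclear receptor dimers in PBS pH 7.4, 2% milk, 0.02% Triton X-100, 1 mM DTT, 0.2 mg/mL BSA and 0.4 mg/ml salmon testes DNA. Antibodies against each partner (one per run) detected binding, and scanned fluorescence was regression-normalized. Binding z-scores use random background probes as reference.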

[2] = tested on: RARg:RXRa (NR concentration 270 nM, RXRa partner concentration 90 nM)
How it was run: as §1

[3] = tested on: RARg homodimer (NR concentration 270 nM)
How it was run: as §1

[4] = tested on: RXRa DBDmut IVT, anti-RXR (DBD mutation: RXRa K156A/R161A, NR concentration 90 nM)
How it was run: as §1

[5] = tested on: RXRa homodimer (NR concentration 180 nM)
How it was run: as §1

[6] = tested on: THRa:RXRa (NR concentration 90 nM, RXRa partner concentration 90 nM)
How it was run: as §1

[7] = tested on: THRa homodimer (NR concentration 90 nM)
How it was run: as §1

[8] = tested on: VDR:RXRa (NR concentration 270 nM, RXRa partner concentration 90 nM)
How it was run: as §1

[9] = tested on: VDR homodimer (NR concentration 270 nM)
How it was run: as §1

CCTTACGGGTCAAGGTTACAGCACGGGTGGTACG
PBM binding z-score [1]: 3.8
PBM binding z-score [2]: 5.07
PBM binding z-score [3]: 4.96
PBM binding z-score [4]: 0.498
PBM binding z-score [5]: 5.42
PBM binding z-score [6]: 3.38
PBM binding z-score [7]: 1.09
PBM binding z-score [8]: 3.34
PBM binding z-score [9]: 1.19

CGAACGAGGGCATGAGTTGATAGCTAATGCCGAT
PBM binding z-score [1]: 0.599
PBM binding z-score [2]: 1.51
PBM binding z-score [3]: 1.52
PBM binding z-score [4]: 2.15
PBM binding z-score [5]: 0.984
PBM binding z-score [6]: 1.25
PBM binding z-score [7]: -0.207
PBM binding z-score [8]: 1.37
PBM binding z-score [9]: 1.67

CCGACTGGGGCAAAAGGTTACCATAAGCCAGCCC
PBM binding z-score [1]: 3.28
PBM binding z-score [2]: 3.72
PBM binding z-score [3]: 2.32
PBM binding z-score [4]: 0.0121
PBM binding z-score [5]: 2.71
PBM binding z-score [6]: 1.44
PBM binding z-score [7]: -0.187
PBM binding z-score [8]: 1.08
PBM binding z-score [9]: -0.455

GCTAGTTGGTCAGTCAAAGGTCACACACCGGTCG
PBM binding z-score [1]: 5.2
PBM binding z-score [2]: 5.9
PBM binding z-score [3]: 4.85
PBM binding z-score [4]: 0.537
PBM binding z-score [5]: 5.93
PBM binding z-score [6]: 3.52
PBM binding z-score [7]: 1.59
PBM binding z-score [8]: 4.3
PBM binding z-score [9]: 1.47

CCTGCAAGGTCATGGTCAGCTAATCTACAGTATG
PBM binding z-score [1]: 4.17
PBM binding z-score [2]: 6.01
PBM binding z-score [3]: 6.24
PBM binding z-score [4]: 3.84
PBM binding z-score [5]: 6.36
PBM binding z-score [6]: 4.04
PBM binding z-score [7]: 2.86
PBM binding z-score [8]: 4.76
PBM binding z-score [9]: 2.64

CATACTGGGCCATCAGGTCATTGATATCAACGTT
PBM binding z-score [1]: 2.78
PBM binding z-score [2]: 2.53
PBM binding z-score [3]: 2.08
PBM binding z-score [4]: 0.904
PBM binding z-score [5]: 1.61
PBM binding z-score [6]: 3.29
PBM binding z-score [7]: 3.27
PBM binding z-score [8]: 2.28
PBM binding z-score [9]: 2.38

CCTGCTCGGTCATGGTCAGCTAATCTACAGTATG
PBM binding z-score [1]: 1.93
PBM binding z-score [2]: 1.91
PBM binding z-score [3]: 2.66
PBM binding z-score [4]: 0.361
PBM binding z-score [5]: 0.252
PBM binding z-score [6]: 0.067
PBM binding z-score [7]: -0.311
PBM binding z-score [8]: -0.315
PBM binding z-score [9]: -0.527

CAGCCTAGGTCAGAGCCAGTATAGGAGGAACGTT
PBM binding z-score [1]: 2.13
PBM binding z-score [2]: 2.87
PBM binding z-score [3]: 3.5
PBM binding z-score [4]: 0.588
PBM binding z-score [5]: 1.5
PBM binding z-score [6]: 1.76
PBM binding z-score [7]: 0.271
PBM binding z-score [8]: 0.207
PBM binding z-score [9]: -0.348

CGTCCAAGGTCGGAGAGGTCAGTGAATGCCGAGT
PBM binding z-score [1]: 4.01
PBM binding z-score [2]: 4.23
PBM binding z-score [3]: 4.66
PBM binding z-score [4]: 2.06
PBM binding z-score [5]: 3.74
PBM binding z-score [6]: 3.34
PBM binding z-score [7]: 1.31
PBM binding z-score [8]: 6.04
PBM binding z-score [9]: 3.93

CGAACTAGGTCATCCGGGACAGTGAATACATTGA
PBM binding z-score [1]: 2.87
PBM binding z-score [2]: 3.87
PBM binding z-score [3]: 4.59
PBM binding z-score [4]: 2.41
PBM binding z-score [5]: 2.75
PBM binding z-score [6]: 3.58
PBM binding z-score [7]: 1.84
PBM binding z-score [8]: 4.04
PBM binding z-score [9]: 1.96

TCTTGTAGATCAATAGAGGTAAAGAAAGTGCGCT
PBM binding z-score [1]: -0.162
PBM binding z-score [2]: 0.0817
PBM binding z-score [3]: 0.0168
PBM binding z-score [4]: 0.436
PBM binding z-score [5]: 0.364
PBM binding z-score [6]: 1.9
PBM binding z-score [7]: -0.539
PBM binding z-score [8]: 0.45
PBM binding z-score [9]: -0.6

GTACCAAGGAGAATAGGTCGTTGATGAGTAGGCG
PBM binding z-score [1]: 0.0836
PBM binding z-score [2]: 0.268
PBM binding z-score [3]: 0.222
PBM binding z-score [4]: -0.343
PBM binding z-score [5]: 0.654
PBM binding z-score [6]: -0.111
PBM binding z-score [7]: -0.986
PBM binding z-score [8]: 0.0366
PBM binding z-score [9]: -0.123

GCTTGTAGAACAAGGTTAAGAAAGACTAAGCTAA
PBM binding z-score [1]: -0.00172
PBM binding z-score [2]: 0.534
PBM binding z-score [3]: 0.188
PBM binding z-score [4]: -0.0592
PBM binding z-score [5]: 0.633
PBM binding z-score [6]: 0.947
PBM binding z-score [7]: -0.592
PBM binding z-score [8]: 0.106
PBM binding z-score [9]: -0.315

GCTGGTAGGTCAACTGATGGTCAGCTAAAGCTCG
PBM binding z-score [1]: 3.79
PBM binding z-score [2]: 5.73
PBM binding z-score [3]: 5.34
PBM binding z-score [4]: 1.57
PBM binding z-score [5]: 3.65
PBM binding z-score [6]: 2.54
PBM binding z-score [7]: 0.0326
PBM binding z-score [8]: 2.01
PBM binding z-score [9]: 0.11

CATACAGGGTCAGCTAGGACAGAGTAGGGACGGC
PBM binding z-score [1]: 3.14
PBM binding z-score [2]: 4.21
PBM binding z-score [3]: 4.66
PBM binding z-score [4]: 1.58
PBM binding z-score [5]: 3.74
PBM binding z-score [6]: 3.54
PBM binding z-score [7]: 1.31
PBM binding z-score [8]: 4.03
PBM binding z-score [9]: 1.19

CTCGAAAGGTCGGTTGTGGTGAGTATACGGATAA
PBM binding z-score [1]: 1.92
PBM binding z-score [2]: 2.21
PBM binding z-score [3]: 2.35
PBM binding z-score [4]: 1.08
PBM binding z-score [5]: 1.79
PBM binding z-score [6]: 2.66
PBM binding z-score [7]: 0.291
PBM binding z-score [8]: 1.05
PBM binding z-score [9]: 0.903

TCTATTAGTTGAAGGGCATCCGACGAGTCCGTTT
PBM binding z-score [1]: 0.904
PBM binding z-score [2]: 0.374
PBM binding z-score [3]: 0.361
PBM binding z-score [4]: 1.86
PBM binding z-score [5]: 0.598
PBM binding z-score [6]: 0.0886
PBM binding z-score [7]: 0.288
PBM binding z-score [8]: 1.08
PBM binding z-score [9]: 1.51

CCTACTGGGCCATTCAAAGGTCATTGATCATATG
PBM binding z-score [1]: 4.5
PBM binding z-score [2]: 4.85
PBM binding z-score [3]: 3.67
PBM binding z-score [4]: 0.609
PBM binding z-score [5]: 4.61
PBM binding z-score [6]: 3.25
PBM binding z-score [7]: 0.994
PBM binding z-score [8]: 3.96
PBM binding z-score [9]: 2.4

TCATATAGGTAAATGCTAGGAGAAAGTCCGATCT
PBM binding z-score [1]: -0.501
PBM binding z-score [2]: 0.278
PBM binding z-score [3]: 0.46
PBM binding z-score [4]: 1.67
PBM binding z-score [5]: 0.597
PBM binding z-score [6]: -0.0458
PBM binding z-score [7]: -0.197
PBM binding z-score [8]: 0.71
PBM binding z-score [9]: -0.0177

CGAACTAGGTCAGAATAGGACAGTGAAGGATGAT
PBM binding z-score [1]: 2.16
PBM binding z-score [2]: 2.58
PBM binding z-score [3]: 3.36
PBM binding z-score [4]: 0.702
PBM binding z-score [5]: 1.3
PBM binding z-score [6]: 2.77
PBM binding z-score [7]: 0.0202
PBM binding z-score [8]: 0.491
PBM binding z-score [9]: -0.245

TCTGCTAGGTCAACGATGGTCAGCTATTCTGCTA
PBM binding z-score [1]: 3.16
PBM binding z-score [2]: 3.99
PBM binding z-score [3]: 4.93
PBM binding z-score [4]: 0.833
PBM binding z-score [5]: 2.46
PBM binding z-score [6]: 3.03
PBM binding z-score [7]: 0.599
PBM binding z-score [8]: 1.71
PBM binding z-score [9]: -0.371

CCGACTGGGGCATAAGGTTACCAGAAGCCAGCCC
PBM binding z-score [1]: 1.99
PBM binding z-score [2]: 1.86
PBM binding z-score [3]: 1.08
PBM binding z-score [4]: -0.501
PBM binding z-score [5]: 1.26
PBM binding z-score [6]: 2.28
PBM binding z-score [7]: 1.23
PBM binding z-score [8]: 0.214
PBM binding z-score [9]: -0.301

TCAGACAGGTGAAGGTTACTCAGGTACGCAGTCG
PBM binding z-score [1]: 1.84
PBM binding z-score [2]: 1.16
PBM binding z-score [3]: 1.17
PBM binding z-score [4]: 1.54
PBM binding z-score [5]: 1.72
PBM binding z-score [6]: 2.58
PBM binding z-score [7]: 0.799
PBM binding z-score [8]: 1.69
PBM binding z-score [9]: 0.58

CCGACTGGGGCAGAAAGGTGACCATACCATCCGG
PBM binding z-score [1]: 1.8
PBM binding z-score [2]: 0.634
PBM binding z-score [3]: 0.776
PBM binding z-score [4]: -0.975
PBM binding z-score [5]: 0.533
PBM binding z-score [6]: 0.282
PBM binding z-score [7]: -0.472
PBM binding z-score [8]: -0.31
PBM binding z-score [9]: -0.595

AGAATGAGGTTAAGATCAGAGAAACAGAATACAT
PBM binding z-score [1]: 0.686
PBM binding z-score [2]: 2.05
PBM binding z-score [3]: 1.45
PBM binding z-score [4]: 0.652
PBM binding z-score [5]: 2.36
PBM binding z-score [6]: 2.29
PBM binding z-score [7]: 0.47
PBM binding z-score [8]: 1.11
PBM binding z-score [9]: 0.291

CCTACTGGGCCAAGTTCATTGATCAGTCAAAGCA
PBM binding z-score [1]: 1.71
PBM binding z-score [2]: 1.45
PBM binding z-score [3]: 1.09
PBM binding z-score [4]: 2.37
PBM binding z-score [5]: 0.409
PBM binding z-score [6]: 0.994
PBM binding z-score [7]: 0.294
PBM binding z-score [8]: 2.89
PBM binding z-score [9]: 4.4
